PAFAH1B2 inh: inhibitors of human PAFAH1B2. P68402. recombinant PAFAH1B2, FP-rhodamine activity probe, fluorescence polarization. inhibition, % at 3.39 µM. 340,000 tested, 1.2% active;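 active = inhibition above the mean of all tested compounds plus 3 SD, cut at about 24% in these data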;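 note: 0% = enzyme with DMSO and 100% = wells lacking PAFAH1B2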
CTSL1 counter: counter-screen for PFM18AAP inhibitors: inhibitors of F. hepatica cathepsin L1; inhibition, % at 5.96 µM; 300,000 tested, 0.49% active; AID 1906; recombinant F. hepatica cathepsin L1, Z-Leu-Arg-MCA fluorescence;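 active = inhibition above the mean of all tested compounds plus 3 SD, set per screening campaign, cut at about 17% in these data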;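 note: 0% = plate median of test compound wells and 100% = 1 µM Z-Phe-Ala-diazomethylketone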
pPAFAH inh: pPAFAH (human) enzyme inhibition | recombinant pPAFAH, FP-rhodamine probe fluorescence polarization | inhibition, % at 3.39 µM | 330,000 tested, 1.5% active | AID 463082;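 active = inhibition above the mean inhibition across the screen plus 3 SD, cut at about 25% in these data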;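 note: inhibitors block binding of the rhodamine activity-based probe so polarization drops; 0% = enzyme with DMSO and 100% = wells lacking pPAFAH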
PAFAH2 inh: PAFAH2 (human) inhibition | recombinant PAFAH2, FP-rhodamine activity probe, fluorescence polarization | inhibition, % at 3.39 µM | 340,000 tested, 0.99% active;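 active = inhibition above the mean over all tested compounds plus 3 SD, cut at about 30% in these data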;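 note: inhibitors block probe labeling of enzyme so polarization drops; 0% = enzyme with DMSO and 100% = wells lacking PAFAH2 protein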
PP5 primary: blocks human protein phosphatase 5 activity; inhibition, % at 6.7 µM; P53041; 320,000 tested, 0.18% active; purified PP5c, OMFP substrate fluorescence;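 active = inhibition above the campaign's mean inhibition across all tested compounds plus 3 SD, cut at about 9.5% in these data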;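 note: 0% = DMSO only and 100% = 100 µM cantharidin control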
Target sequence (P53041 whole entry, looked up): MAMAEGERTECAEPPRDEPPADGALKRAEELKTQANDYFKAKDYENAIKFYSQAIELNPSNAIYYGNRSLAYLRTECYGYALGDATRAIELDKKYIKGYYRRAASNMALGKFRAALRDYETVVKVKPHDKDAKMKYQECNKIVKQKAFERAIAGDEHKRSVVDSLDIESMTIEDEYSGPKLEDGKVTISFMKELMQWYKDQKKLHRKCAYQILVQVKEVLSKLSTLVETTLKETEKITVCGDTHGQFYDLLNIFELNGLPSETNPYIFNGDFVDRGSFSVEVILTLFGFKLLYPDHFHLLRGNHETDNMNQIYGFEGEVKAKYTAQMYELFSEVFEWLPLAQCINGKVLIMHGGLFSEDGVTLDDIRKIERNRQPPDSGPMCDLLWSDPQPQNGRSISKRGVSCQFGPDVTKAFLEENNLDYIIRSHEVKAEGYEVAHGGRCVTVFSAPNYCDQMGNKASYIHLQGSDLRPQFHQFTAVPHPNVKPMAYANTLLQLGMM
PAFAH1B3 inh: blocks human PAF acetylhydrolase 1B catalytic subunit 3. AID 492972. Q15102. 340,000 tested, 0.28% active. inhibition, % at 3.39 µM. recombinant PAFAH1B3, FP-rhodamine probe, fluorescence polarization;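 active = inhibition above the screen-wide average of all tested compounds plus 3 SD, cut at about 25% in these data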;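 note: 0% = enzyme with DMSO only and 100% = wells lacking PAFAH1B3 protein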
pPAFAH FP conf: pPAFAH (human) inhibition, confirmed. shares compounds with pPAFAH inh. recombinant pPAFAH, FP-Rh probe fluorescence polarization. inhibition, % at 3.39 µM. 2,300 tested, 72% active. AID 463230;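 active = mean inhibition of the triplicate above the hit cutoff set for the earlier primary screen, cut at about 25% in these data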;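 note: 0% = enzyme with DMSO and 100% = wells lacking pPAFAH enzyme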
* = called active by the depositor; nt = no result given. Most compounds without a hit are left out; they make up all but 3% or so of the library.

SMILES | PAFAH1B2 inh | CTSL1 counter | pPAFAH inh | PAFAH2 inh | PP5 primary | PAFAH1B3 inh | pPAFAH FP conf
CC1CN(C2CCCCC2)C(=O)NC1=O (configuration not stated) | 6 | nt | nt | 6 | nt | 3 | nt
CCN(C(=O)COC(=O)c1ccccc1Nc1ccccc1)c1c(N)n(Cc2ccccc2)c(=O)[nH]c1=O | 3 | nt | nt | -1 | nt | 12 | nt
CC(C)=CCC/C(C)=C/CNC(=O)C[C@H]1C[C@H](C(=O)N2CCCCC2)[C@@]2(C)c3[nH]c4cc(CCC(=O)N(C)C)ccc4c3CCN2C1=O | 5 | nt | 55* | 10 | nt | 7 | 42*
CCN(c1cccc(C)c1)S(=O)(=O)c1ccc2c(c1)N(C(C)=O)CCS2 | -2 | 0 | 0 | -7 | 3 | 10 | nt
Cc1ccc(CN2CC(C(=O)Nc3nnc(SCc4c(Cl)cccc4Cl)s3)CC2=O)cc1 (configuration not stated) | -1 | -1 | 17 | 22 | 4 | -2 | nt
O=C(CCl)N1CCN2C(=O)c3ccccc3C12c1ccc(Cl)cc1 (configuration not stated) | 4 | 7 | -1 | 2 | 2 | 10 | nt
O=C(c1ccnc(Cl)c1)N1CCCC(N2CCN(c3ccccc3F)CC2)C1 (configuration not stated) | -2 | 0 | -3 | -3 | 2 | 1 | nt
CCOC(=O)c1c(NC(=O)/C=C/C(=O)O)sc(C)c1-c1ccc(Cl)cc1 | 2 | 4 | 44* | -3 | -1 | 2 | 40*
CCN(CC)C(C(=O)Nc1ccc2c(c1)OCO2)c1ccccc1 (configuration not stated) | 6 | 2 | 44* | 10 | -2 | 6 | 4
CCN(CC)S(=O)(=O)c1cccc(C(=O)N/N=C/c2cccc(O)c2O)c1 | 0 | 1 | 41* | 12 | 0 | 4 | 29*
C/C(=N\NC(=O)c1cc2ccccc2cc1O)c1ccc2c(c1)OCO2 | 7 | 3 | 55* | 9 | 1 | -2 | 6
Oc1oc(-c2ccccc2)nc1C=Nc1ccccc1 | 5 | 3 | 3 | 28 | 0 | 6 | nt
CC(OC(=O)c1ccccc1Nc1ccc(SC(F)F)cc1)C(N)=O (configuration not stated) | 4 | -2 | 35* | -2 | -1 | 4 | 24
CCN(CC)S(=O)(=O)c1ccc(Cl)c(NC(=O)COC(=O)/C=C/c2ccc(O)c(OC)c2)c1 | -3 | -3 | 37* | 75* | 6 | 0 | 13
Cc1ccn(-c2ccc(NC(=O)c3cccs3)cc2)n1 | 8 | 3 | -1 | -8 | 1 | 3 | nt
CC(CN1CCOCC1)OC(=O)Cc1ccc(Cl)cc1 (configuration not stated) | 9 | -4 | 54* | -10 | 1 | 5 | 5
Cc1cc(C(=O)CN2C(=O)NC3(CCCc4sccc43)C2=O)c(C)n1-c1ccc(Cl)cc1 (configuration not stated) | 2 | -1 | 40* | 2 | 1 | -4 | 42*
OCCN1CCN(CCCN2c3ccccc3Sc3ccc(Cl)cc32)CC1 | 0 | -2 | 39* | 3 | -1 | -3 | 33*
CC1(O)C(=O)C=C2C=C(C3CC3)OC=C2C1=O (configuration not stated) | nt | -4 | 9 | nt | 3 | nt | nt
O=C(O)Cc1ccc(N=Nc2c(O)c(C(=O)O)cc3ccccc23)cc1 | 4 | 7 | 67* | 24 | 0 | 8 | 34*
Nn1c(SCC(=O)Nc2ccc(N3CCOCC3)cc2)nnc1-c1cccc(F)c1 | 2 | nt | 1 | 5 | -2 | 8 | nt
O=C(O)CN1C(=O)/C(=C\c2cc(Br)ccc2OCc2ccc(F)cc2)SC1=S | 13 | -4 | 51* | 50* | 4 | 16 | 63*
COc1ccc(C(CNC(=O)C2COc3ccccc3O2)N2CCCC2)cc1 (configuration not stated) | 3 | nt | -8 | 0 | 1 | 5 | nt
COc1ccccc1OCC(=O)NCC1CCCN(Cc2cnn(C)c2C)C1 (configuration not stated) | -2 | -2 | 1 | -6 | 2 | 5 | nt
Cc1cc(C(=O)OCC(=O)N2CCC(c3ccccc3)=N2)ccc1[N+](=O)[O-] | -1 | 0 | 1 | -5 | -1 | 2 | nt
Cc1ccccc1Cc1c(C)nc2nc(SCC(=O)NCc3ccco3)nn2c1C | 5 | -2 | 8 | 6 | 0 | 13 | nt
CCOC(=O)c1c(C)[nH]c(N=Nc2cc(C(=O)O)cc(C(=O)O)c2)c1C | -3 | 9 | 35* | 6 | -1 | 8 | 2
O=C(O)CC(C(=O)O)N1C(=O)/C(=C/C=C/c2ccco2)SC1=S (configuration not stated) | 5 | 1 | 68* | 22 | 2 | 8 | 10

High-throughput results from PubChem BioAssay.
